# Experimental data reported in the supplement of paper PMC7411054.
# Structures can show the parent of a compound that is named as a salt.
# Experiments:
# Test in all cases: lowest phenotypically active concentration; higher = less potent
# Details in all cases: treatment time: 24 h
# [1] = system: HepG2-ACTB-RAB5A
# How it was run: (§1)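 Live-cell features were measured per well and normalised to solvent control wells after fifteen gene-edited A549, HepG2 and WPMY1 reporter lines had been treated for 24 h at 0.3, 1, 3 or 9 µM in four wells each. A condition was deviating when ≥3 of 4 wells sat beyond the 95th percentile of control Euclidean distances. It was reproducible when the median replicate Pearson correlation exceeded the 95th percentile of non-replicates. Phenotypic activity demanded both.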
# [2] = system: A549-GM130-SQSTM1
# How it was run: as §1
# [3] = system: HepG2-TP53BP1-CLTA
# How it was run: as §1
# [4] = system: A549-TUBA1B-RELA
# How it was run: as §1
# [5] = system: WPMY1-CANX-COX4
# How it was run: as §1
# [6] = system: WPMY1-TUBA1B-RELA
# How it was run: as §1
# [7] = system: A549-TP53BP1-CLTA
# How it was run: as §1
# [8] = system: WPMY1-TP53BP1-CLTA
# How it was run: as §1
# [9] = system: A549-ACTB-RAB5A
# How it was run: as §1
# [10] = system: A549-CANX-COX4
# How it was run: as §1
compound,measurement,setting,value
O=C(O)[C@H]1CCCC[C@H]1C(=O)N1CCc2ccccc2[C@H]1CN1C(=O)c2ccccc2C1=O,lowest phenotypically active concentration,[1],9 µM
CCCc1cc2c(N3CCN(C4=NCC(C)(C)S4)CC3)ncnc2s1 [MI 2 dihydrochloride],lowest phenotypically active concentration,[2],9 µM
same,lowest phenotypically active concentration,[1],9 µM
same,lowest phenotypically active concentration,[3],9 µM
Nc1nnc(Sc2ncc([N+](=O)[O-])s2)s1,lowest phenotypically active concentration,[4],9 µM
S=c1[nH]cnc2nc[nH]c12 [mercaptopurine],lowest phenotypically active concentration,[1],9 µM
same,lowest phenotypically active concentration,[5],9 µM
same,lowest phenotypically active concentration,[6],9 µM
Cc1cc(C)c(C)c(S(=O)(=O)Nc2ccc(N3CC[C@H](C(=O)O)C3)c3ccccc23)c1C,lowest phenotypically active concentration,[2],9 µM
COCCCOc1ccnc(CS(=O)c2nc3ccccc3[nH]2)c1C (centres undefined) [rabeprazole],lowest phenotypically active concentration,[1],9 µM
COc1cc(-c2cn(C)c(=O)c3cnccc23)c(OC)cc1CN(C)C,lowest phenotypically active concentration,[7],9 µM
same,lowest phenotypically active concentration,[1],9 µM
same,lowest phenotypically active concentration,[6],9 µM
CC(C)NCC(O)COc1ccc(CC(N)=O)cc1 (centres undefined) [atenolol-()],lowest phenotypically active concentration,[2],9 µM
same,lowest phenotypically active concentration,[8],9 µM
O=C(Nc1ccccc1)N1CCN(c2nc(-c3ccccc3)ns2)CC1,lowest phenotypically active concentration,[3],9 µM
CCCCCCCCCCCCC/C=C/[C@H](O)[C@H](N)CO [D-erythro-Sphingosine (synthetic)],lowest phenotypically active concentration,[2],9 µM
CO[C@H]1C=CO[C@@]2(C)Oc3c(C)c(O)c4c(O)c(c(/C=N/N5CCN(C)CC5)c(O)c4c3C2=O)NC(=O)C(C)=CC=C[C@H](C)[C@H](O)[C@@H](C)[C@@H](O)[C@@H](C)[C@H](OC(C)=O)[C@@H]1C [Rifampicin],lowest phenotypically active concentration,[2],9 µM
Nc1ncnc2c1ncn2[C@@H]1O[C@H](CO)[C@@H](O)[C@H]1O [Adenosine],lowest phenotypically active concentration,[1],9 µM
CC(C)(C)c1ccc(C(=O)Nc2cn3cc(-n4ccnc4)ccc3n2)cc1,lowest phenotypically active concentration,[1],3 µM
CCc1c(C(=O)Nc2cc(S(=O)(=O)N(CC)CC)ccc2O)[nH]c(C)c1C(C)=O,lowest phenotypically active concentration,[1],9 µM
O=C1NN(c2ccc(F)c(Cl)c2)C(=O)/C1=C\c1ccc([N+](=O)[O-])o1,lowest phenotypically active concentration,[2],3 µM
same,lowest phenotypically active concentration,[5],9 µM
Nc1ncnc2c1c(COc1cccc(Cl)c1)nn2C1CCOCC1,lowest phenotypically active concentration,[3],9 µM
Cc1nc[nH]c1C1CCN(c2nc3cccc4c3n2CCC4=O)CC1,lowest phenotypically active concentration,[3],9 µM
NCCCCNS(=O)(=O)c1ccc2c(Cl)cccc2c1 [W-13 hydrochloride],lowest phenotypically active concentration,[5],9 µM
same,lowest phenotypically active concentration,[6],9 µM
C#CCN[C@@H]1CCc2ccccc21 [rasagiline],lowest phenotypically active concentration,[3],9 µM
same,lowest phenotypically active concentration,[8],9 µM
O=c1cc(-c2ccc(O)cc2)oc2cc(O)cc(O)c12 [Apigenin],lowest phenotypically active concentration,[3],9 µM
same,lowest phenotypically active concentration,[8],3 µM
same,lowest phenotypically active concentration,[6],9 µM
CN/C(=C/[N+](=O)[O-])NCCSCc1csc(CN(C)C)n1 [nizatidine],lowest phenotypically active concentration,[3],1 µM
CCOC(=O)c1ccc(N2NC(=O)/C(=C/c3ccc([N+](=O)[O-])o3)C2=O)cc1,lowest phenotypically active concentration,[5],9 µM
NS(=O)(=O)C#Cc1ccccc1 [pifithrin-mu],lowest phenotypically active concentration,[6],9 µM
O=S(=O)(NCCCCCCc1ccccc1)c1cccc2c(Cl)cccc12,lowest phenotypically active concentration,[5],≤ 0.3 µM
Oc1cc(O)cc(/C=C/c2ccc(O)c(O)c2)c1 [Piceatannol],lowest phenotypically active concentration,[6],9 µM
CN(C)CCOC(c1ccccc1)c1ccccc1 [diphenhydramine],lowest phenotypically active concentration,[5],9 µM
same,lowest phenotypically active concentration,[8],9 µM
same,lowest phenotypically active concentration,[6],9 µM
Cc1ccc(C(=O)Oc2ccc(C(O)CNC(C)(C)C)cc2OC(=O)c2ccc(C)cc2)cc1 (centres undefined) [bitolterol],lowest phenotypically active concentration,[5],9 µM
CCN1C(=O)NC(c2ccccc2)C1=O (centres undefined) [ethotoin],lowest phenotypically active concentration,[5],3 µM
O=C(Nc1ccccc1)N1CCC(Cc2cnc3ccccc3c2)CC1,lowest phenotypically active concentration,[3],9 µM
Fc1ccc(Cl)cc1-c1nc(Nc2ccncc2)c2nccnc2n1,lowest phenotypically active concentration,[8],9 µM
O=C(O)/C(Cc1ccccc1[N+](=O)[O-])=N\Nc1nc(-c2ccc(Cl)c(Cl)c2)cs1,lowest phenotypically active concentration,[8],9 µM
NC(=O)c1sc2c([N+](=O)[O-])cc(C(F)(F)F)cc2[n+]1[O-] [Cyclapolin 9],lowest phenotypically active concentration,[6],9 µM
CC(C)C(=O)Nc1ncc(-c2cc(C(F)F)nn2-c2c(Cl)cccc2Cl)s1,lowest phenotypically active concentration,[9],≤ 0.3 µM
same,lowest phenotypically active concentration,[1],3 µM
same,lowest phenotypically active concentration,[5],3 µM
same,lowest phenotypically active concentration,[6],3 µM
C=C[C@H]1CN2CC[C@H]1C[C@H]2[C@H](O)c1ccnc2ccc(OC)cc12 [Quinine dihydrochloride],lowest phenotypically active concentration,[9],9 µM
same,lowest phenotypically active concentration,[2],3 µM
CS(=O)(=O)c1ccc(-c2nnc(/C=C/c3nnc(-c4ccc(C#N)cc4)o3)n2-c2ccccc2Cl)nc1,lowest phenotypically active concentration,[8],9 µM
COc1ccc2c3c(c(=O)n(C)c2c1OC)C=CC(C)(C)O3 [Veprisine],lowest phenotypically active concentration,[8],9 µM
COc1ccc(CCN(C)CCCC(C#N)(c2ccc(OC)c(OC)c2)C(C)C)cc1OC (centres undefined) [verapamil],lowest phenotypically active concentration,[9],9 µM
same,lowest phenotypically active concentration,[2],9 µM
same,lowest phenotypically active concentration,[4],9 µM
O=S(c1ccccc1)c1ccc2nnnn2n1 (centres undefined),lowest phenotypically active concentration,[9],9 µM
same,lowest phenotypically active concentration,[5],9 µM
same,lowest phenotypically active concentration,[6],9 µM
CN1C/C(=C/c2ccc(B(O)O)cc2)C(=O)/C(=C/c2ccc(B(O)O)cc2)C1,lowest phenotypically active concentration,[10],≤ 0.3 µM
same,lowest phenotypically active concentration,[7],≤ 0.3 µM
same,lowest phenotypically active concentration,[1],≤ 0.3 µM
same,lowest phenotypically active concentration,[3],9 µM
same,lowest phenotypically active concentration,[5],3 µM
same,lowest phenotypically active concentration,[8],3 µM
same,lowest phenotypically active concentration,[6],3 µM
Cc1nc(NC(=O)N2CCC[C@H]2C(N)=O)sc1-c1csc(C(C)(C)C)n1,lowest phenotypically active concentration,[7],9 µM
same,lowest phenotypically active concentration,[1],3 µM
same,lowest phenotypically active concentration,[3],3 µM
same,lowest phenotypically active concentration,[5],9 µM
same,lowest phenotypically active concentration,[8],3 µM
CCN1CCN(C(c2cccnc2)c2cc(Cl)c3cccnc3c2O)CC1 (centres undefined),lowest phenotypically active concentration,[10],3 µM
same,lowest phenotypically active concentration,[7],3 µM
same,lowest phenotypically active concentration,[1],9 µM
same,lowest phenotypically active concentration,[3],9 µM
same,lowest phenotypically active concentration,[5],9 µM
same,lowest phenotypically active concentration,[8],9 µM
COc1cc([C@@H]2c3cc4c(cc3[C@@H](O[C@@H]3O[C@@H]5CO[C@@H](C)O[C@H]5[C@H](O)[C@H]3O)[C@H]3COC(=O)[C@H]23)OCO4)cc(OC)c1O [etoposide],lowest phenotypically active concentration,[10],1 µM
same,lowest phenotypically active concentration,[7],≤ 0.3 µM
same,lowest phenotypically active concentration,[1],1 µM
same,lowest phenotypically active concentration,[3],≤ 0.3 µM
same,lowest phenotypically active concentration,[5],1 µM
same,lowest phenotypically active concentration,[8],1 µM
same,lowest phenotypically active concentration,[6],≤ 0.3 µM
CCN1CCN(c2cc(-c3ccc(F)cc3)c3c(n2)CCCCCC3)CC1 [blonanserin],lowest phenotypically active concentration,[7],9 µM
same,lowest phenotypically active concentration,[1],9 µM
same,lowest phenotypically active concentration,[3],3 µM
same,lowest phenotypically active concentration,[8],9 µM
same,lowest phenotypically active concentration,[6],9 µM
CCN(CC)CCCC(C)Nc1ccnc2cc(Cl)ccc12 (centres undefined) [chloroquine],lowest phenotypically active concentration,[7],9 µM
same,lowest phenotypically active concentration,[1],3 µM
same,lowest phenotypically active concentration,[3],9 µM
same,lowest phenotypically active concentration,[5],3 µM
same,lowest phenotypically active concentration,[8],9 µM
same,lowest phenotypically active concentration,[6],9 µM
CC(C)CCN1c2nc(Nc3cc(F)c(O)c(F)c3)ncc2N(C)C(=O)C1C (centres undefined),lowest phenotypically active concentration,[7],3 µM
same,lowest phenotypically active concentration,[1],3 µM
same,lowest phenotypically active concentration,[3],3 µM
same,lowest phenotypically active concentration,[5],3 µM
same,lowest phenotypically active concentration,[8],≤ 0.3 µM
same,lowest phenotypically active concentration,[6],3 µM
CCCCC1C(=O)N(c2ccccc2)N(c2ccc(O)cc2)C1=O (centres undefined) [oxyphenbutazone],lowest phenotypically active concentration,[6],9 µM
O=c1cc(-c2cccc3c2Sc2ccccc2S3)oc(N2CCOCC2)c1,lowest phenotypically active concentration,[1],3 µM
same,lowest phenotypically active concentration,[3],9 µM
same,lowest phenotypically active concentration,[5],9 µM
same,lowest phenotypically active concentration,[8],3 µM
Oc1ccc(Nc2nc(-c3ccc(Cl)cc3)cs2)cc1,lowest phenotypically active concentration,[10],3 µM
same,lowest phenotypically active concentration,[7],9 µM
same,lowest phenotypically active concentration,[5],3 µM
same,lowest phenotypically active concentration,[8],9 µM
same,lowest phenotypically active concentration,[6],9 µM
Cc1c2oc3c(C)ccc(C(=O)NC4C(=O)NC(C(C)C)C(=O)N5CCCC5C(=O)N(C)CC(=O)N(C)C(C(C)C)C(=O)OC4C)c3nc-2c(C(=O)NC2C(=O)NC(C(C)C)C(=O)N3CCCC3C(=O)N(C)CC(=O)N(C)C(C(C)C)C(=O)OC2C)c(N)c1=O (centres undefined) [Actinomycin D],lowest phenotypically active concentration,[10],≤ 0.3 µM
same,lowest phenotypically active concentration,[7],≤ 0.3 µM
same,lowest phenotypically active concentration,[1],≤ 0.3 µM
same,lowest phenotypically active concentration,[3],≤ 0.3 µM
same,lowest phenotypically active concentration,[5],≤ 0.3 µM
same,lowest phenotypically active concentration,[8],≤ 0.3 µM
same,lowest phenotypically active concentration,[6],≤ 0.3 µM
O=c1[nH]cc(F)c(=O)[nH]1 [5-Fluorouracil],lowest phenotypically active concentration,[10],3 µM
same,lowest phenotypically active concentration,[7],9 µM
same,lowest phenotypically active concentration,[1],3 µM
same,lowest phenotypically active concentration,[3],3 µM
same,lowest phenotypically active concentration,[8],9 µM
